# Screening data from PubChem.
# Hits are enriched below; roughly 4.5% of the tested compounds scored in any of these assays.
# GRK2 aptamer HTS – human GRK2 inhibition via aptamer displacement | P25098 | hit rate 0.59% among 330,000 | inhibition of aptamer binding, % at 10 µM | bead flow cytometry, FAM-aptamer displacement from GRK2;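 active = inhibition of aptamer binding above 40%, roughly 3 SD of noise, on plates passing a quality check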;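 also: median bead fluorescence of bound FAM aptamer so fluorescent compounds give negative values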
# ALR inh – inhibitors of human sulfhydryl oxidase ALR; purified ALR, DTT oxidation, H2O2 HRP-luminol luminescence; P55789; hit rate 3.8% among 290,000; AID 485317; inhibition, % (test concentration not listed);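 active = mean replicate inhibition above about 79%, with every replicate also reaching it, limit read from the data; inconclusive = only one of the two criteria met; inactive = mean below limit and not every replicate reaching it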
# Rtt109 Vps75 – blocks Candida albicans Rtt109/Vps75 acetyltransferase activity; hit rate 0.16% among 330,000; inhibition, % at 34.9 µM; purified Rtt109/Vps75, ThioGlo CoA-SH fluorescence, 4 h; Q5AAJ8; AID 540336;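 active = inhibition of at least 50% in every replicate; inconclusive = best replicate reaches 50% inhibition but some replicates fall short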
# HDAC3 inhib – inhibitors of human histone deacetylase 3; recombinant HDAC3, fluorogenic peptide/trypsin coupled, fluorescence; inhibition, % at 8.3 µM; AID 2718; hit rate 0.15% among 320,000; in the data active = inhibition above about 26%, passing the limit was not always enough; inconclusive = no clear call, values can overlap the other calls
# Target sequence (O15379 whole entry, looked up): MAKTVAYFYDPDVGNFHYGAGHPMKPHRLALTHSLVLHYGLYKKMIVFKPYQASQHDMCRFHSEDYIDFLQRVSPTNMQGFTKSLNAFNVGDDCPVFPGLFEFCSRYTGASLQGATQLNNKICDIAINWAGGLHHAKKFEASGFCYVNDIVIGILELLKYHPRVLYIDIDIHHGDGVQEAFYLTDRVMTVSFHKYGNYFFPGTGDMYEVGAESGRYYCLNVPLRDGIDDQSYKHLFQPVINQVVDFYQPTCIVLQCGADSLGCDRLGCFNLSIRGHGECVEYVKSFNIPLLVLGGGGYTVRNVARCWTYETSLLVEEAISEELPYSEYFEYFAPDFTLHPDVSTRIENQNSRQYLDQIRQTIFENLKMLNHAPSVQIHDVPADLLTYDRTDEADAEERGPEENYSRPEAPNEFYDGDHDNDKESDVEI
# Efflux pump mplx – blocks antifungal efflux pumps in multiplex yeast assay | S. cerevisiae Candida pump triplex, Nile Red efflux | inhibition, % at 10 µM | hit rate 0.44% among 330,000 | AID 485275;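 active = plate passing quality check with inhibition over a set limit, or well fluorescence over plate mean plus 4 SD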;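 also: Nile Red retained in pooled yeast measured as flow cytometry median fluorescence; 0% = buffer negative control and 100% = Enniatin B positive control; higher means more Nile Red kept so more efflux inhibition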
# Rce1 inh – blocks yeast Ras-converting enzyme; calls only; Q03530; yeast membranes, quenched prenylated peptide cleavage fluorescence; AID 2563; hit rate 0.27% among 290,000;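 active = fall in fluorescence gain of 50% or more versus controls, with final raw signal at or below 3038400; inconclusive = same 50% fall but final raw signal above 3038400; inactive = fall in fluorescence gain under 50%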;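 also: plate controls were neutral control wells for no effect and wells lacking membranes for full effect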
# The depositor's hits bear a star; i = inactive; ? = inconclusive; / = not tested or not shown; + = active, no number.
SMILES,GRK2 aptamer HTS,ALR inh,Rtt109 Vps75,HDAC3 inhib,Efflux pump mplx,Rce1 inh
O=c1c(O)c(-c2cc(O)c(O)c(O)c2)oc2cc(O)cc(O)c12,7,99*,-1,4,0,/
CCOC(=O)c1ccc(N2C(=O)CC(Nc3ccc(O)cc3)C2=O)cc1 (stereo not drawn),0,97*,6,-5,0,i
O=C(c1ccsc1)N1CCCC(Nc2ccc(F)c(F)c2)C1 (stereo not drawn),0,57,-9,-12,0,i
O=[N+]([O-])c1cccc(N/N=C/c2cc([N+](=O)[O-])ccc2O)c1,0,96*,8,-1,0,i
CC(C)c1nc2cc(C(=O)N(C)Cc3ccc(F)cc3)ccc2o1,6,2,5,-2,0,/
C=CC[C@@H]1C=C(C)C[C@H](C)C[C@H](OC)[C@H]2O[C@@](O)(C(=O)C(=O)N3CCCC[C@H]3C(=O)O[C@H](/C(C)=C/[C@@H]3CC[C@@H](O)[C@H](OC)C3)[C@H](C)[C@@H](O)CC1=O)[C@H](C)C[C@@H]2OC,0,-14,/,?,1.1*,i
O=c1oc(CCO)cc2ccc(Br)cc12,1,/,6,4,0,/
CC(=O)c1ccc(NC(=O)CSc2ccc(-c3ccc(-n4cccn4)cc3)nn2)cc1,0,-2,0,3,0,i
COc1ccc(-c2nc(CSCC(=O)N3CCN(C(=O)c4ccco4)CC3)c(C)o2)cc1OC,0,99*,1,2,0,i
COc1cc(/C=C2\N=C(C)OC2=O)cc(Cl)c1OC(C)=O,1,15,3,3,0,i
COc1ccc(-n2c(SCC(N)=O)nnc2-c2cccnc2)cc1,0,/,0,18,0,i
CC(NS(=O)(=O)c1ccc(Br)cc1)C(=O)NCCc1ccccc1 (stereo not drawn),1,-1,-2,-12,0,i
CC(C)c1cccc(OCC(=O)Nc2ccc(S(=O)(=O)Nc3ccccn3)cc2)c1,1,/,-4,-5,0,+
COc1cccc(/C=C2\SC(=S)N(NS(=O)(=O)c3ccc(C)cc3)C2=O)c1OC,3,91*,2,7,0,i
COc1cc(C(=O)OCCCN2CCOCC2)ccc1O,2,99*,-2,3,0,i
CCOc1ccccc1C(=O)N1CCN(c2cccc(Cl)c2)CC1,2,4,9,1,0,i
C(=C\c1ccccn1)/c1cccnc1,/,/,9,/,/,i
CSc1ccc(-c2nc(CSCC(=O)NC3CC3)c(C)o2)cc1,3,98*,-20,-16,0,i
NS(=O)(=O)c1ccc(-c2c(-c3ccccc3)sc3ccccc23)cc1,1,-6,-7,-1,0,/
Nc1c(-c2ccccc2)cnn1-c1cccc([N+](=O)[O-])c1,3,88*,4,5,0,i
COc1ccc(CNc2nc3ccc(C)cc3s2)c(OC)c1OC,3,6,-1,6,0,i
O=C(OCC(=O)N1CCN(c2ccccc2)CC1)c1ccc2ccccc2n1,0,97*,-2,-5,0,i
COc1ccc(-c2nc(CSCC(=O)N3CCN(C)CC3)c(C)o2)cc1OC,6,99*,-14,-2,0,i
O=S(=O)(c1ccc2c(c1)CCN2)N1CCCC1,0,98*,-3,-2,0,/
N=C(N)SCCc1cccc(CCSC(=N)N)c1,0,98*,1,-2,0,i
SMILES,GRK2 aptamer HTS,ALR inh,Rtt109 Vps75,HDAC3 inhib,Efflux pump mplx,Rce1 inh
Cc1ccc(S(=O)(=O)N[C@@H](Cc2ccccc2)C(=O)CCl)cc1,0,98*,4,-2,0,i
O=C(CSc1nnc(-c2ccco2)o1)c1ccccc1,1,99*,-4,?,0,i
CC(=O)Nc1ccc(S(=O)(=O)N(C)CC(=O)N(C)Cc2sccc2C)cc1,0,-1,2,-8,0,/
Cc1ccc(C(=O)c2c3ccccc3[n+]([O-])n2CCO)cc1,0,22,9,2,0,+
O=C(Nc1ccc2oc(-c3ccncc3)nc2c1)c1ccc2c(c1)OCO2,8,0,6,-7,0,i
COc1ccc(C(=O)N/N=C/c2ccc(OC)c(CSc3ccccn3)c2)cc1,7,99*,-2,1,0,/
OC1CCN(C(=S)NCCc2ccccc2)CC1,0,-5,6,5,0,i
O=C(N/N=C\c1ccc(O)c([N+](=O)[O-])c1)c1ccccc1-n1cccc1,3,52,15,11,0,i
COc1ccc(NC(=O)CSCC(=O)Nc2cc(Cl)ccc2N2CCCC2)cc1,0,99*,4,4,0,i
CC1C/C(=N/Nc2nc3ccccc3[nH]2)CC(C)(C)C1 (stereo not drawn),0,99*,2,2,0,i
Cc1ccc(-c2ccc(C)c(N)c2C)c(C)c1N,0,83*,5,3,0,i
O=C1NN(c2ccccc2)C(=O)/C1=C/c1ccc(-c2ccc(C(=O)O)cc2)o1,8,99*,-1,4,0,i
COc1ccc(Nc2ccccc2C(=O)O)cc1,0,99*,18,1,0,i
COc1cc(Cl)c(C)cc1NC(=O)CN1CCN(C(=O)C2CC2)CC1,1,1,2,-1,0,/
Nc1cc(S(=O)(=O)N2CCOCC2)ccc1N1CCCCC1,0,98*,-11,3,0,/
COc1cccc(-c2nc(CS(=O)(=O)CC(=O)NC3CCCCC3C)c(C)o2)c1 (stereo not drawn),0,93*,-10,8,0,i
Cc1ccc(-c2nc(COC(=O)C3=NN(c4ccccc4)C(=O)CC3)cs2)cc1,0,99*,-1,7,0,/
COc1cc(/C=N\NC(=O)c2ccc(-c3ccccc3)cc2)cc(OC)c1O,0,96*,-2,0,0,i
CCOc1ccc(CCNC(=O)C(CCC(N)=O)NC(=O)OCc2ccccc2)cc1OCC (stereo not drawn),0,-13,-9,2,0,i
Cc1nnc(SCC(=O)c2ccc(Cl)cc2)n(N)c1=O,1,99*,0,?,1,/
COc1cc(C(=O)NCC(=O)N2CCN(S(=O)(=O)c3ccccc3C(F)(F)F)CC2)cc(OC)c1OC,0,/,-16,-1,0,/
C/C(=N\NC(=O)CSc1nc2ccccc2o1)c1ccc(O)cc1,1,99*,4,-4,0,i
Cc1ccc(C)c(NC(=O)CSc2sc3c(O)cc(=O)[nH]c3c2C#N)c1,4,?,-5,-2,0,i
Cn1cccc1/C=C1\SC(=S)N(NC(=O)c2ccccc2)C1=O,2,-6,12,-7,0,/
N=C1/C(=C\c2ccc(OC(=O)c3ccco3)cc2)C(=O)N=C2SC(N3CCCCC3)=NN12,4,10,15,10,0,i
